# Measurements as given in PubChem BioAssay (NCATS).
# Inconclusive results are not listed. Entries that show only a call come without a potency. Values without a mark were called inactive. Calls of active or inactive are those of the source. Calls come from the whole dose curve; as a rule, active = well fitted curve in the direction sought with a large enough effect; inconclusive = small, poorly fitted or top-dose-only effect, or another doubt; inactive = no such curve, though single readings can be large; an effect the other way counts as inactive or inconclusive.
# Assays:
# [1] = qHTS of pediatric cancer cell lines to identify multiple opportunities for drug repurposing: Primary screen for SJ-GBM2 cells (AID 1347091)
# Outline: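 Viability measured as metabolically active cells via CellTiter-Glo luminescence following 48 hours of compound exposure, 11-point dilutions in confirmatory testing. 500-1,000 cells/well plated 5 hours before dosing; controls were DMSO and 2.3 µM bortezomib.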
# [2] = qHTS of pediatric cancer cell lines to identify multiple opportunities for drug repurposing: Primary screen for A673 cells (AID 1347092); note: nearly all actives have a fitted effect of over 45% in size
# Outline: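 Cell viability of A673 measured by CellTiter-Glo ATP luminescence after 48 hours compound exposure. Dilution series spanned 0.78 nM to 46 µM (MIPE, 11-point) or 0.59 nM to 46 µM (NPC, 8-point); bortezomib 2.3 uM positive control.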
# [3] = qHTS of pediatric cancer cell lines to identify multiple opportunities for drug repurposing: Primary screen for BT-37 cells (AID 1347094); for activity change, negative = cytotoxic: series mostly up to about 57 µM
# Outline: (§1)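 Phenotypic viability qHTS, 48 h compound exposure, CellTiter-Glo luminescence read-out; multi-concentration dosing so that potency and efficacy derive directly from the primary screen's curves.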
# [4] = qHTS of pediatric cancer cell lines to identify multiple opportunities for drug repurposing: Primary screen for U-2 OS cells (AID 1347096); note: nearly all actives have a fitted effect of over 50% in size
# Outline: (§2)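 Viability after 48 h compound treatment at 37C, 500-1,000 cells/well, read as ATP luminescence with CellTiter-Glo. Primary screens used 11-point (MIPE, 0.78 nM-46 µM) or 8-point (NPC, 0.59 nM-46 µM) final concentrations; follow-up screens used 11-point dilutions.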
# [5] = qHTS of pediatric cancer cell lines to identify multiple opportunities for drug repurposing: Primary screen for Saos-2 cells (AID 1347097); note: nearly all actives have a fitted effect of over 40% in size
# Outline: as §1
# [6] = qHTS of pediatric cancer cell lines to identify multiple opportunities for drug repurposing: Primary screen for SK-N-SH cells (AID 1347098); note: nearly all actives have a fitted effect of over 65% in size;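 for activity change, negative = cytotoxic: DMSO served as neutral control and bortezomib at 2.3 µM as positive control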
# Outline: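 Cells (500-1,000/well) rested 5 h, then received compounds for 48 h; metabolically active cells were measured by CellTiter-Glo luminescence. Final concentrations spanned up to 46 µM (MIPE, 11-point) or 0.59 nM-46 µM (NPC, 8-point) in primary screens, 11-point in follow-ups.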
# [7] = qHTS of pediatric cancer cell lines to identify multiple opportunities for drug repurposing: Primary screen for NB1643 cells (AID 1347099); note: nearly all actives have a fitted effect of over 50% in size
# Outline: as §1
# [8] = qHTS of pediatric cancer cell lines to identify multiple opportunities for drug repurposing: Primary screen for LAN-5 cells (AID 1347100)
# Outline: as §2
# [9] = qHTS of pediatric cancer cell lines to identify multiple opportunities for drug repurposing: Primary screen for SK-N-MC cells (AID 1347093); for activity change, negative = cytotoxic: series mostly up to about 46 µM
# Outline: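 Metabolically active cells were quantified by ATP-dependent luminescence (CellTiter-Glo, 15 min at room temperature) following 48 h treatment. Cells had been plated at 500-1,000 per well and settled for 5 h beforehand.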
# [10] = qHTS of pediatric cancer cell lines to identify multiple opportunities for drug repurposing: Primary screen for NB-EBc1 cells (AID 1347095)
# Outline: as §1
# Potency is the fitted concentration of half-maximal effect.
smiles,measurement,setting,value
Cc1ccc(O)c(C(CCN(C(C)C)C(C)C)c2ccccc2)c1 (stereo unspecified),Potency,[1],inactive
same,Potency,[2],inactive
same,Potency,[3],inactive
same,Potency,[4],inactive
same,Potency,[5],inactive
same,Potency,[6],inactive
same,Potency,[7],inactive
same,Potency,[8],inactive
CC(=O)OC[C@@H]1O[C@@H](n2ccc(=O)[nH]c2=O)[C@H](OC(C)=O)[C@H]1OC(C)=O,Potency,[1],inactive
same,Potency,[9],inactive
same,Potency,[3],inactive
same,Potency,[4],inactive
Nc1nc(=O)n([C@H]2C[C@H](O)[C@@H](CO)O2)cc1F,Potency,[1],inactive
same,Potency,[10],3.72 µM (active)
same,Potency,[4],inactive
same,Potency,[5],inactive
same,Potency,[6],inactive
same,Potency,[7],inactive
CC(=O)NCC(=O)N1[C@H]2CC[C@H]1c1cc(Nc3ncc(C(F)(F)F)c(NC4CCC4)n3)ccc12,Potency,[2],3.72 µM (active)
same,Potency,[9],0.118 µM (active)
same,Potency,[3],24.3 µM (active)
same,Potency,[10],0.0662 µM (active)
same,Potency,[4],inactive
same,Potency,[5],0.743 µM (active)
same,Potency,[6],1.08 µM (active)
same,Potency,[7],1.18 µM (active)
CCN(C(=O)c1c(O)c2c(Cl)cccc2n(C)c1=O)c1ccccc1,Potency,[1],inactive
same,Potency,[3],21.7 µM (active)
same,Potency,[10],inactive
same,Potency,[4],inactive
same,Potency,[6],inactive
same,Potency,[7],inactive
same,Potency,[8],inactive
O=C(O)C[C@H](O)C[C@H](O)C=Cc1c(C2CC2)nc2ccccc2c1-c1ccc(F)cc1,Potency,[2],3.72 µM (active)
same,Potency,[9],4.69 µM (active)
same,Potency,[3],15.3 µM (active)
same,Potency,[10],20.9 µM (active)
same,Potency,[4],9.35 µM (active)
same,Potency,[5],0.833 µM (active)
same,Potency,[6],4.82 µM (active)
same,Potency,[7],9.35 µM (active)
CC(=O)O[C@H]1C[C@@H]2CC[C@H]3[C@H]4C[C@H]([N+]5(C)CCCCC5)[C@@H](OC(C)=O)[C@@]4(C)CC[C@@H]3[C@@]2(C)C[C@H]1N1CCCCC1,Potency,[1],inactive
same,Potency,[3],inactive
same,Potency,[4],inactive
same,Potency,[5],inactive
same,Potency,[6],inactive
same,Potency,[7],inactive
same,Potency,[8],inactive
CCCCOc1ccc(C(=O)Nc2ccc(F)cc2F)cc1,Potency,[1],inactive
same,Potency,[3],inactive
same,Potency,[10],inactive
same,Potency,[4],inactive
same,Potency,[8],inactive
CC(Cc1ccc(O)c(O)c1)(NN)C(=O)O (stereo unspecified),Potency,[1],inactive
same,Potency,[4],inactive
same,Potency,[5],inactive
same,Potency,[6],inactive
Cc1cn([C@@H]2O[C@H](CO)[C@@H](O)[C@H]2F)c(=O)[nH]c1=O,Potency,[1],inactive
same,Potency,[2],inactive
same,Potency,[10],inactive
same,Potency,[4],inactive
same,Potency,[5],inactive
same,Potency,[6],inactive
same,Potency,[7],inactive
same,Potency,[8],inactive
CN(C)CC[C@H](c1ccc(Cl)cc1)c1ccccn1,Potency,[1],inactive
same,Potency,[9],10.5 µM (active)
same,Potency,[3],inactive
same,Potency,[10],inactive
same,Potency,[4],inactive
same,Potency,[5],inactive
same,Potency,[8],inactive
C=CC[C@@H]1C=C(C)C[C@H](C)C[C@H](OC)[C@H]2O[C@@](O)(C(=O)C(=O)N3CCCC[C@H]3C(=O)O[C@H](C(C)=C[C@@H]3CC[C@H](O)[C@H](OC)C3)[C@@H](C)[C@@H](O)CC1=O)[C@@H](C)C[C@@H]2OC,Potency,[2],inactive
same,Potency,[9],8.33 µM (active)
same,Potency,[3],1.72 µM (active)
same,Potency,[10],inactive
same,Potency,[4],inactive
same,Potency,[5],1.87 µM (active)
same,Potency,[6],6.07 µM (active)
Cc1cc(C(=O)NOCCO)c(Nc2ccc(I)cc2F)n(C)c1=O,Potency,[1],inactive
same,Potency,[9],0.662 µM (active)
same,Potency,[6],2.15 µM (active)
CC(C)c1cc(C(C)C)c(CC(=O)NS(=O)(=O)Oc2c(C(C)C)cccc2C(C)C)c(C(C)C)c1,Potency,[1],11.8 µM (active)
same,Potency,[3],24.3 µM (active)
same,Potency,[10],14.8 µM (active)
same,Potency,[4],inactive
same,Potency,[5],18.7 µM (active)
same,Potency,[6],inactive
same,Potency,[7],16.6 µM (active)
COC(=O)[C@@H]1[C@H]2C[C@@H]3c4[nH]c5ccccc5c4CCN3C[C@@H]2CC[C@@H]1O,Potency,[1],inactive
same,Potency,[9],2.96 µM (active)
same,Potency,[10],inactive
same,Potency,[4],inactive
same,Potency,[5],inactive
same,Potency,[6],inactive
same,Potency,[8],inactive
N#CC(=C(N)Sc1ccc(N)cc1)c1ccccc1C(F)(F)F,Potency,[1],inactive
same,Potency,[2],inactive
same,Potency,[4],inactive
same,Potency,[6],4.82 µM (active)
same,Potency,[7],inactive
CC1=C(C(=O)Nc2cc3cn[nH]c3cc2F)C(c2ccc(Cl)cc2F)N=C(c2ccnc(Cl)c2)N1 (stereo unspecified),Potency,[1],5.9 µM (active)
same,Potency,[9],11.8 µM (active)
same,Potency,[3],24.3 µM (active)
same,Potency,[10],10.5 µM (active)
same,Potency,[4],inactive
same,Potency,[5],5.9 µM (active)
same,Potency,[6],19.2 µM (active)
same,Potency,[8],9.35 µM (active)
CC(=CC(=O)Nc1ccccc1C(=O)O)c1ccc2ccccc2c1,Potency,[1],inactive
same,Potency,[9],8.33 µM (active)
same,Potency,[4],inactive
same,Potency,[8],inactive
C[C@](Cc1c[nH]c2ccccc12)(NC(=O)OC1C2CC3CC(C2)CC1C3)C(=O)NC[C@H](NC(=O)CCC(=O)O)c1ccccc1 (stereo partly specified),Potency,[1],inactive
same,Potency,[9],20.9 µM (active)
same,Potency,[3],inactive
same,Potency,[10],inactive
same,Potency,[4],inactive
CC(C)(C)[C@H](NC(=O)c1ccc(N)c(Cl)c1)C(=O)N1CCC[C@@H]1C(=O)N[C@H](C#N)CC(=O)O,"activity change, negative = cytotoxic",[1],0.43% [at 4.84 µM]
same,Potency,[9],0.235 µM (active)
same,"activity change, negative = cytotoxic",[3],-11.4% [at 6.03 µM]
same,"activity change, negative = cytotoxic",[4],9.94% [at 4.84 µM]
same,"activity change, negative = cytotoxic",[6],23.1% [at 6 µM]
O=C(Nc1ccc(Oc2ccnc3[nH]ccc23)c(F)c1)c1cccn(-c2ccc(F)cc2)c1=O,Potency,[1],16.6 µM (active)
same,Potency,[3],inactive
same,Potency,[4],inactive
same,Potency,[6],inactive
same,Potency,[7],inactive
same,Potency,[8],inactive
C=C(C)[C@@H]1CC[C@]2(C(=O)O)CC[C@]3(C)[C@H](CC[C@@H]4[C@@]5(C)CC[C@H](O)C(C)(C)[C@@H]5CC[C@]43C)[C@@H]12,Potency,[1],18.7 µM (active)
same,Potency,[3],inactive
same,Potency,[4],inactive
same,Potency,[5],18.7 µM (active)
same,Potency,[6],inactive
same,Potency,[7],inactive
same,Potency,[8],inactive
